Most compounds without a hit are left out; they make up all but 12% or so of the library.
JMJD2A Tudor: qHTS Assay for Inhibitors of JMJD2A-Tudor Domain; Lysine-specific demethylase 4A (Homo sapiens), O75164; AlphaScreen JMJD2A-Tudor / H3K4me3 peptide binding; Potency, µM (series often up to 114 µM), inactives show top-dose activity change, negative = inhibition, most hits filed as inhibitors; actives 4.4% (n = 390,000); AID 504339, 2011; also: % is scaled to controls: 0 for no effect and ±100 for the full control effect; nearly all actives have a fitted effect of over 50% in size
Target sequence (O75164 whole entry, looked up, the tested form may be a part): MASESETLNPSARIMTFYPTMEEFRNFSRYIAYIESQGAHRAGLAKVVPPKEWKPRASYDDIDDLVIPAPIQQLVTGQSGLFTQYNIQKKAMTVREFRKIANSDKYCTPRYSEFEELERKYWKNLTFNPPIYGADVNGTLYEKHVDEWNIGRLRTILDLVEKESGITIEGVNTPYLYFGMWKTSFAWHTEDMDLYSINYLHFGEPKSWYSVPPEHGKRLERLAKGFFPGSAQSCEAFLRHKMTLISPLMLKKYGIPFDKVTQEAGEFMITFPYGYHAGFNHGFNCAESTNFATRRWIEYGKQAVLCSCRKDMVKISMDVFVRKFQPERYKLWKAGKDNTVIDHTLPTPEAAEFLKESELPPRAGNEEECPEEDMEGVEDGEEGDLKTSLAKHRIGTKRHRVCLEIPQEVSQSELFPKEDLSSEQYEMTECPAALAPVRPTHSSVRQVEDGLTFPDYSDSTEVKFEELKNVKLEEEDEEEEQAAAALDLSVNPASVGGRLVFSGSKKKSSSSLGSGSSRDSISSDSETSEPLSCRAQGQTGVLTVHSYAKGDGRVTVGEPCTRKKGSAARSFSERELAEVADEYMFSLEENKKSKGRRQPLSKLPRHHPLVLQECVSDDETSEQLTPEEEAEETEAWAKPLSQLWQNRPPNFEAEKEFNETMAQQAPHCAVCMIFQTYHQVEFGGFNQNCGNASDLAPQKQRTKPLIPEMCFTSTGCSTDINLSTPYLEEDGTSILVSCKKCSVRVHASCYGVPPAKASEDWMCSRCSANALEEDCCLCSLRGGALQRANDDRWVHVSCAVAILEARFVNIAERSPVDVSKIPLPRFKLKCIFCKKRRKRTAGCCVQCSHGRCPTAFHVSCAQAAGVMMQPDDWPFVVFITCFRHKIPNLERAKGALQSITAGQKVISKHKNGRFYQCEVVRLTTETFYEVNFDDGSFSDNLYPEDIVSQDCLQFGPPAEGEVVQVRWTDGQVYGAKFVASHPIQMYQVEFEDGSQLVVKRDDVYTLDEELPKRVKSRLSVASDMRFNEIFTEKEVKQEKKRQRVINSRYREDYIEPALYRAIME
Sfp inh: qHTS Assay for Inhibitors of Bacillus subtilis Sfp phosphopantetheinyl transferase (PPTase) | 4'-phosphopantetheinyl transferase ffp (Bacillus subtilis), Q9F4F7 | Biochemical Sfp PPTase activity, qHTS | Potency, µM, for the others: largest response in the series, negative = inhibition, most hits filed as inhibitors | actives 3.5% (n = 310,000) | AID 1490, 2009;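 also: the enzyme is Sfp with the accession as filed and its product quenches rhodamine fluorescence; 0% = enzyme reaction without inhibitor and -100% = no enzyme wells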
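Reaction rates are the 30-min fluorescence difference (ex 525, em 598 nm) in wells containing 15 nM Sfp, 5 uM rhodamine-CoA and 12.5 uM BHQ-2-YbbR at pH 7.6 with 10 mM MgCl2.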
L3MBTL1 block: qHTS Assay for the Inhibitors of L3MBTL1. Lethal(3)malignant brain tumor-like protein 1 (Homo sapiens), Q9Y468. AlphaScreen L3MBTL1–H3K9me1 peptide binding. Potency, µM (highest dose often 57.1 µM), inactives show at the highest dose activity, negative = inhibition, hits mostly inhibitors. actives 0.66% (n = 230,000). AID 485360, 2010; also: % is scaled to controls: 0 for no effect and ±100 for the full control effect; nearly all actives have a fitted effect of over 60% in size
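Read-out is AlphaScreen signal from streptavidin donor and nickel chelate acceptor beads (10 ug/mL final each) bridging L3MBTL1 (50 nM) and biotinylated K9-monomethylated H3(1-15) peptide (75 nM), after 30 min compound exposure at room temperature.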
HP1b binding inh: HTS for Inhibitors of HP1-beta Chromodomain Interactions with Methylated Histone Tails; Chromobox protein homolog 1 (Homo sapiens), P83916; AlphaScreen HP1-beta / biotin-H3K9me3 peptide binding; Potency, µM (doses to about 114 µM), for inactives: top-dose activity change, negative = inhibition, usual class: inhibitors; actives 0.56% (n = 390,000); AID 540317, 2011; also: nearly all actives have a fitted effect of over 70% in size
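Compound inhibition of the preformed complex between 50 nM HP1-beta and 50 nM biotinylated H3K9me3 peptide was read by AlphaScreen. Buffer was PBS pH 7.4 with 0.01% Tween-20. Incubations ran 30 min at room temperature, with 10 ug/mL donor/acceptor beads.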
G9a block: qHTS Assay for Inhibitors of Histone Lysine Methyltransferase G9a; Histone-lysine N-methyltransferase EHMT2 (Homo sapiens), Q96KQ7; G9a H3K9 monomethylation, AlphaScreen, 2 h; Potency, µM (highest dose often 102 µM), without a hit: top-dose activity, negative = inhibition, actives largely listed as inhibitors; actives 8.8% (n = 350,000); AID 504332, 2011; also: % is scaled to controls: 0 for no effect and ±100 for the full control effect; nearly all actives have a fitted effect of over 75% in size
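Chemiluminescent proximity detection of H3K9 monomethylation, read after 10 min bead incubation in the dark. Reaction: 20 nM G9a, 500 nM biotin-H3K9 peptide, 20 uM SAM cofactor, 2 h, room temperature, following 15 min enzyme-compound preincubation.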
BAZ2B block: qHTS Assay for Inhibitors of BAZ2B | AlphaScreen BAZ2B-H3K14Ac peptide displacement | Potency, µM (doses to about 114 µM), without a hit: top-dose activity change, negative = inhibition, actives largely listed as inhibitors | actives 4.4% (n = 360,000) | AID 504333, 2011; also: % is scaled to controls: 0 for no effect and ±100 for the full control effect; nearly all actives have a fitted effect of over 60% in size
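BAZ2B (50 nM) with biotin-H3(5-23)K14Ac peptide (50 nM) in PBS pH 7.4, 0.01% Tween-20, preformed 30 min, then compound 30 min at room temperature; top concentration 110uM. AlphaScreen streptavidin donor/nickel chelate acceptor beads (10 ug/mL final), 20 min dark, signal read.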
* hit, by the source's call; ? = inconclusive; / = no result shown; [ ] = remark or other dose. Calls follow the shape of the dose curve; as a rule, active = well fitted curve in the direction sought with a large enough effect; inconclusive = small, poorly fitted or top-dose-only effect, or another doubt; inactive = no such curve, though single readings can be large; an effect the other way counts as inactive or inconclusive. Potency is read from the fitted curve at half-maximal effect.

SMILES	JMJD2A Tudor	Sfp inh	L3MBTL1 block	HP1b binding inh	G9a block	BAZ2B block
O=C(COc1ccc(/C=C\[N+](=O)[O-])cc1)N1CCOCC1	-25.9%	39.8µM*	46.8%	19.7%	10µM*	-12.5%
CCCCn1c(SCC(=O)Nc2cc(C)[nH]n2)nc2ccsc2c1=O	-14.8%	16.4%	-2.1%	21.9%	-1.1%	1.3%
CCOC(=O)c1cc(-c2cccc([N+](=O)[O-])c2)on1	-11.6%	15.3%	-5.4%	34.7%	13.1%	-1.5%
O=C(CNC(=O)c1ccc(Br)o1)NCc1ccc(Cl)cc1	-1.4%	4.6%	/	26.7%	46.7%	-17.4%
C/C=C/c1ccc(OCCNCc2ccccc2)c(OC)c1	-17.9%	2.5%	1.1%	?	?	56.2µM*
C/C(=N/NS(=O)(=O)c1cc(C)ccc1C)c1ccc2c(c1)OCO2	-17.9%	3.1%	/	22.9%	9.5%	-24.7%
COc1cc(/C=N/NC(=O)c2nc3ccccn3c2C)cc(OC)c1O	-11.3%	1.0%	-9.8%	25.4%	15.8µM*	-23.6%
CC(CCc1ccccc1)NC(=O)COC(=O)C(CCC(N)=O)NC(=O)c1ccc(F)cc1 (stereo not drawn)	-3.7%	/	5.0%	35.1%	1.7%[2.33 µM]	8.1%
CCOC(=O)C1=C(SCC)c2cc3c(n2C1=O)CCCC3	35.5µM*	-24.1%	25.1µM*	?	7.94µM*	10µM*
CN(C(=O)CSc1nc2ccccc2n1CC(=O)N(C)C1CCCCC1)c1ccccc1	-16.9%	/	/	30.9%	19.5%[59 µM]	-3.3%
CCN(CC(=O)Nc1c(C(=O)OC)[nH]c2ccccc12)c1ccc2c(c1)OCO2	?	14.3%	25.1µM*	-7.4%	?	?
O=C(CCN1CCCCCC1)c1ccccc1	6.1%[11.4 µM]	6.3%	6.6%	38.2%	?	1.1%
CSCCC1COC(c2cccs2)=N1 (stereo not drawn)	-21.8%	2.9%	/	13.9%	0.891µM*	/
CC(=O)Nc1cccc(/C(C)=N/NS(=O)(=O)c2ccc(C)cc2)c1	-13.5%[11.4 µM]	-3.9%	-3.3%	25.7%	50.1µM*	-6.9%
CC(=O)N1/C(=C/c2ccc(N(C)C)cc2)C(=O)c2ccccc21	17.8µM*	-25.9%	/	22.4µM*	11.2µM*	10µM*
O=C(Nc1ccc2nc3n(c(=O)c2c1)CCCCC3)C(=O)N1CCN(c2ccccc2F)CC1	35.5µM*	11.9%	/	3.2%	-1.8%	15.4%
COc1cccc([C@H]2Oc3ccc(OC)cc3/C(=N\O[C@@H](C)c3cn([C@H](CO)Cc4ccccc4)nn3)[C@@H]2O)c1	/	17.1%	/	/	/	/
O=C(c1ccccn1)N1N=C2/C(=C/c3ccc(F)cc3)CCCC2C1c1ccc(F)cc1 (stereo not drawn)	-19.9%	5.2%	-7.3%	-8.3%	?	?
Cc1ccc(CNC(=O)c2nnn(Cc3ccc(F)cc3)c2N)cc1	-13.1%	/	/	-5.4%	-23.2%[59 µM]	-21.4%
COc1ccc(C2=CC(=O)CC(c3ccc(OC)cc3)C2)cc1 (stereo not drawn)	-3.4%	-0.7%	-0.1%	29.4%	-2.8%	-16.5%
O=S(=O)(CCc1ccncc1)Cc1ccc2c3c(cccc13)CC2	-4.2%	6.4%	/	24.9%	50.1µM*	-3.3%
O=C(COC(=O)/C=C/c1ccccc1F)Nc1nnc(-c2ccccc2)o1	?	/	11.2%	34.0%	-19.6%	?
COc1ccc(N=C2C(=Nc3ccc(OC)cc3)N(c3ccc(OC)cc3)C(=S)N2C)cc1	8.91µM*	10.0%	/	7.08µM*	5.01µM*	2.82µM*
c1ccc(-c2n[nH]c3c2oc2ccccc23)cc1	/	-22.4%	/	/	8.9%[59 µM]	/
Cc1ccc(C)c(Cn2c(=O)n(Cc3ccccc3)c(=O)c3c2c2cc(C)ccc2n3C)c1	12.8%	/	/	57.2%	?	-0.8%
Cc1[nH]c(N=Nc2ccccc2)nc1N=Nc1ccccc1	7.94µM*	-17.9%	?	?	7.94µM*	6.31µM*
